# PubChem BioAssay
# Calls of active or inactive are those of the source. Unless noted, no stated cut-off is given here; in the data, active means inhibition above about 80%; inactive means the rest.
# Columns and labels:
# [1] = growth inhibition, single agent or in combination, cell-based, chromothripsis tumors, cisplatin or BGB combos (AID 1671449); details: LFS_MB_P medulloblastoma cells;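 further: cells exposed for 96 hours; 0% = vehicle DMSO and 100% = killing by high DMSO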
# [2] = growth inhibition, single agent and combos, cell-based, chromothripsis tumors, cisplatin or BGB combos (AID 1671450); details: HDN33 neuroblastoma cells, stronger effect = higher value;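 further: cells exposed to compound for four days; 0% = vehicle DMSO and 100% = cell killing by high DMSO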
# [3] = growth inhibition, single agents and combos, ICB984, cell-based, cisplatin or BGB combos, synergistic combos for chromothripsis tumors (AID 1671451; call rule not given here;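 further: cells exposed for 96 hours before readout; 0% = vehicle DMSO and 100% = killing by high DMSO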); details: ICB984 medulloblastoma cells, drug combinations, stronger effect = higher value
# [4] = growth inhibition, single agents and combos, LFS_MB_1R, cell-based, cisplatin or BGB combos, synergistic combos for chromothripsis tumors (AID 1671452); details: LFS_MB_1R medulloblastoma cells, stronger effect = higher value;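 further: cells exposed for 96 hours before readout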
# [5] = growth inhibition, single agents and combos, HTB85, cell-based, BGB or cisplatin IC20 combos, synergistic combos for chromothripsis tumors (AID 1671453); details: HTB85 osteosarcoma cells, drug combinations, stronger effect = higher value;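 further: cells exposed for 96 hours before readout; 0% = vehicle DMSO and 100% = high DMSO killing control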
# [6] = growth inhibition, single agents and combos, CRL2098, cell-based, BGB or cisplatin IC20 combos, synergistic combos for chromothripsis tumors (AID 1671454); details: CRL2098 osteosarcoma cells, drug combinations, stronger effect = higher value;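 further: cells exposed for 96 h before readout; 0% = vehicle DMSO and 100% = killing by high DMSO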
# [7] = growth inhibition, single agents and combos, HD-MB03, cell-based, BGB or cisplatin IC20 combos, synergistic combos for chromothripsis tumors (AID 1671455; in the data active means inhibition above about 83%;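 further: 0% = vehicle DMSO and 100% = high DMSO as cytotoxic control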); details: HD-MB03 medulloblastoma cells, stronger effect = higher value
# [8] = growth inhibition, single agents and combos, UWB1.289, cell-based, BGB or cisplatin combos, synergistic combos for chromothripsis tumors (AID 1671456); details: UWB1.289 ovarian carcinoma cells, stronger effect = higher value;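 further: cells exposed to compound for four days; 0% = vehicle DMSO and 100% = killing by high DMSO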
# [9] = growth inhibition, single agents and combos, LFS_MB_2R, cell-based, cisplatin combos, synergistic combos for chromothripsis tumors (AID 1671457); details: LFS_MB_2R medulloblastoma cells, stronger effect = higher value;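 further: cells exposed to compound for four days before readout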
# [10] = growth inhibition, MDA-MB-436, cell-based, BGB or cisplatin combos, synergistic combos for chromothripsis tumors (AID 1671458; call rule not given here;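 further: cells exposed for 96 hours; 0% = vehicle DMSO and 100% = killing by high DMSO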); details: MDA-MB-436 breast carcinoma growth inhibition, drug combinations, stronger effect = higher value
# [11] = UWB1.289_BRCA1 ovarian cancer growth, cell-based, BGB or cisplatin combinations (AID 1671459); details: UWB1.289 BRCA1 ovarian carcinoma, drug combinations, stronger effect = higher value
# [12] = drug combination toxicity in non-malignant astrocytes – cell-based, BGB or cisplatin IC20 combos, cytotoxicity control for chromothriptic childhood tumor combination screen (AID 1671460); details: Human astrocytes, viability inhibition, drug combinations, at 0.5 µM, stronger effect = higher value;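 further: cells exposed to compounds for 96 hours before viability readout; 0% = vehicle and 100% = killing control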
# [13] = BT084 cell growth, single and combined drugs, ICGC_MB145, cisplatin and BGB IC40 combos (AID 1671461); details: BT084 medulloblastoma cells, drug combinations, stronger effect = higher value;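 further: cells exposed to drugs for 96 hours; 0% = vehicle DMSO and 100% = high DMSO full killing control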
# [14] = RCMB18 cell growth, single agent and combined, cisplatin and BGB IC40 combos (AID 1671462); details: RCMB18 medulloblastoma cells, stronger effect = higher value;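 further: cells exposed to compound for four days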
# [15] = CRL1545 cell growth, single agent and combined, cisplatin and BGB IC20 combos (AID 1671464); details: CRL1545 osteosarcoma cells, stronger effect = higher value;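 further: cells exposed to compound for 96 hours before readout; 0% = vehicle DMSO and 100% = high DMSO killing control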
# [16] = galactose survival enhancers in mitochondrial complex I cybrids – cell-based, galactose medium, ATP luminescence, primary screen (AID 1645843;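 active means z-score of at least 1.8 in each of two replicates, scored against plate mean and spread of sample wells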;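 further: positive z means more ATP and so rescue of galactose-driven cybrid death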); details: complex I mutant cybrid cells, 72 h, stronger effect = higher value
# [17] = measured here: combination with BGB IC40, at 0.05 µM
# [18] = measured here: with BGB IC20 combination, at 0.5 µM
# [19] = measured here: with cisplatin IC20 combination, at 0.5 µM
# [20] = measured here: combination with cisplatin, at 0.5 µM
# [21] = measured here: combination with cisplatin, at 5 µM
smiles,measurement,setting,value
O=C1N=c2ccccc2=C1c1c(O)[nH]c2ccccc12,inhibition,"[1]; at 0.5 µM, stronger effect = higher value",-10.5% (inactive)
same,inhibition,"[1]; measured here: combination with BGB IC20, at 0.005 µM",-1.18%
same,inhibition,"[1]; measured here: combination with BGB IC40, at 0.005 µM",-11.2%
same,inhibition,[1]; [17],-2.67%
same,inhibition,"[1]; measured here: combination with cisplatin, at 0.5 µM, stronger effect = higher value",-21%
same,inhibition,"[1]; measured here: combination with cisplatin, at 5 µM, stronger effect = higher value",114%
same,inhibition,"[2]; BGB combo, at 5 µM",61%
same,inhibition,[2]; at 0.5 µM,5.47% (inactive)
same,inhibition,"[2]; cisplatin combo, at 5 µM",51.4%
same,inhibition,[2]; [18],16.4%
same,inhibition,[2]; [19],-3.78%
same,inhibition,"[2]; single agent, at 5 µM",45.3%
same,inhibition,"[3]; BGB IC20 combo, at 0.005 µM",11.6%
same,inhibition,"[3]; BGB IC40 combo, at 0.005 µM",12.6%
same,inhibition,"[3]; BGB IC40 combo, at 0.05 µM",98.1%
same,inhibition,[3]; at 0.5 µM,-13.3% (inactive)
same,inhibition,"[3]; cisplatin combo, at 0.05 µM",98%
same,inhibition,"[3]; cisplatin combo, at 0.5 µM",-8.2%
same,inhibition,"[3]; cisplatin combo, at 5 µM",-23.1%
same,inhibition,"[3]; measured here: 5 uM single agent, at 5 µM",-12.3%
same,inhibition,[4]; at 0.5 µM,38.6% (inactive)
same,inhibition,[4]; [17],-8.14%
same,inhibition,[4]; [20],68.7%
same,inhibition,[4]; [21],104%
same,inhibition,[5]; at 0.5 µM,-27.2% (inactive)
same,inhibition,"[5]; measured here: with BGB IC20, at 0.5 µM",-36.8%
same,inhibition,"[5]; measured here: with BGB IC20, at 5 µM",49.4%
same,inhibition,"[5]; measured here: with cisplatin IC20, at 0.5 µM",-31.8%
same,inhibition,"[5]; measured here: with cisplatin IC20, at 5 µM",19.9%
same,inhibition,"[5]; single agent, at 5 µM",73.7%
same,inhibition,[6]; at 0.5 µM,-38.8% (inactive)
same,inhibition,"[6]; measured here: combination with BGB at IC20, at 0.5 µM",-85.6%
same,inhibition,"[6]; measured here: combination with cisplatin at IC20, at 0.5 µM",-13.6%
same,inhibition,[7]; at 0.5 µM,-7.99% (inactive)
same,inhibition,"[7]; measured here: combo with BGB at IC20, at 0.5 µM",-0.15%
same,inhibition,"[7]; measured here: combo with cisplatin at IC20, at 0.5 µM",-18.7%
same,inhibition,[8]; at 0.5 µM,-2.76% (inactive)
same,inhibition,"[8]; measured here: inhibition with BGB combination, at 0.05 µM",-4.21%
same,inhibition,"[8]; measured here: inhibition with cisplatin combination, at 0.05 µM",-14.6%
same,inhibition,[9]; at 0.5 µM,-4.68% (inactive)
same,inhibition,[9]; [20],-7.54%
same,inhibition,[9]; [21],96.6%
same,inhibition,[10]; at 0.5 µM,0.62% (inactive)
same,inhibition,"[10]; measured here: BGB combination, at 0.5 µM",-2.01%
same,inhibition,"[10]; measured here: BGB combination, at 5 µM",38.1%
same,inhibition,"[10]; measured here: cisplatin combination, at 0.5 µM",2.13%
same,inhibition,"[10]; measured here: cisplatin combination, at 5 µM",46%
same,inhibition,"[11]; BGB combination, concentration series, at 5 µM",47.2%
same,inhibition,[11]; at 0.5 µM,-5.34% (inactive)
same,inhibition,"[11]; cisplatin combination, concentration series, at 5 µM",63.2%
same,inhibition,[12],-0.99% (inactive)
same,inhibition,[12]; measured here: combo with BGB IC20,17.5%
same,inhibition,[12]; measured here: combo with cisplatin IC20,-29.2%
same,inhibition,[13]; at 0.5 µM,-8.62% (inactive)
same,inhibition,"[13]; cisplatin combination, at 0.5 µM",-4.64%
same,inhibition,"[13]; cisplatin combination, at 5 µM",99.5%
same,inhibition,"[13]; measured here: BGB IC40 combination 0.05 uM, at 0.05 µM",21.5%
same,inhibition,"[13]; single agent, at 5 µM",59.7%
same,inhibition,[14]; at 0.5 µM,50.6% (inactive)
same,inhibition,"[14]; cisplatin combo, at 5 µM",103%
same,inhibition,"[14]; measured here: BGB IC40 combination, at 0.05 µM",-10.1%
same,inhibition,[14]; [20],81.1%
same,inhibition,"[14]; single agent, at 5 µM",98.9%
same,inhibition,[15]; at 0.5 µM,7.46% (inactive)
same,inhibition,[15]; [18],-4.11%
same,inhibition,[15]; [19],11.3%
same,inhibition,"[15]; single agent, at 0.05 µM",-37%
same,inhibition,"[15]; single agent, at 5 µM",95.5%
CCC(=O)N(CC)c1cc(C)ccc1OC1(C(=O)O)CCSCC1,z-score,[16],-0.47 (inactive)
CCCN1CCC(NCC(CC)(CC)CCC#N)CC1,z-score,[16],-0.565 (inactive)
Cc1cnc(CNC(=O)c2cccc(Nc3ncnc4c3cnn4C)c2)cn1,z-score,[16],-0.83 (inactive)
Cc1cccnc1CC(C)N(C)C(=O)c1cc(-c2cncnc2)nc2c(C)cccc12 (stereo not drawn),z-score,[16],1.18 (inactive)
CC(C)CCC(C)N[C@H](CO)Cc1ccccc1 (stereo partly drawn),z-score,[16],-0.5 (inactive)
